TDP1 cell CPT – DT40-hTDP1 cell growth loss with CPT; chicken DT40 Tdp1-/-;hTDP1 cells + 20 nM CPT, ATP luminescence, 48 h; Potency, µM (highest dose often 46.2 µM), without a hit: at the top dose activity change, negative = growth inhibition, actives largely listed as inhibitors; actives 12% (n = 420,000); AID 686979; also: potency is read from the fitted curve at half-maximal effect; nearly all actives have a fitted effect of over 55% in size
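Chicken DT40 Tdp1-/- cells stably complemented with human TDP1 were seeded at 400 cells/well in medium containing 20 nM camptothecin, exposed to pin-transferred compounds, and grown at 37 °C for at least 48 hr. Viability was read as ATP luminescence.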
LDHA block – LDHA (human) enzyme inhibition; P00338; purified LDHA, NADH/diaphorase-resazurin fluorescence; stronger effect = lower value; activity change, % (values are at about 110 or 230 µM); actives 0.15% (n = 480,000); in the data active = activity change below about -30%; inconclusive = mostly about -25% to -30%;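 also: plate controls were DMSO wells for no effect and wells without enzyme for full effect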
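Human LDH5 at 2 nM final in Tris HCl pH 7.4 with 0.06 mM NADH and 0.2 mM pyruvate, reacted 5 minutes at room temperature. Remaining NADH coupled via diaphorase/resazurin; resorufin fluorescence read at 0 and 20 minutes, normalized to enzyme-free and DMSO wells.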
RORgamma inh – inhibitors of mouse ROR gamma transcriptional activity | AID 2551 | P51450 | Drosophila S2 Gal4-RORgamma UAS-luciferase reporter, 20 h | Potency, µM (highest dose often 53.6 µM), inactives show top-dose activity change, negative = inhibition, actives largely listed as inhibitors | actives 5.4% (n = 310,000); also: potency is read from the fitted curve at half-maximal effect; nearly all actives have a fitted effect of over 60% in size
Target sequence (P51450 whole entry, looked up, the tested form may be a part): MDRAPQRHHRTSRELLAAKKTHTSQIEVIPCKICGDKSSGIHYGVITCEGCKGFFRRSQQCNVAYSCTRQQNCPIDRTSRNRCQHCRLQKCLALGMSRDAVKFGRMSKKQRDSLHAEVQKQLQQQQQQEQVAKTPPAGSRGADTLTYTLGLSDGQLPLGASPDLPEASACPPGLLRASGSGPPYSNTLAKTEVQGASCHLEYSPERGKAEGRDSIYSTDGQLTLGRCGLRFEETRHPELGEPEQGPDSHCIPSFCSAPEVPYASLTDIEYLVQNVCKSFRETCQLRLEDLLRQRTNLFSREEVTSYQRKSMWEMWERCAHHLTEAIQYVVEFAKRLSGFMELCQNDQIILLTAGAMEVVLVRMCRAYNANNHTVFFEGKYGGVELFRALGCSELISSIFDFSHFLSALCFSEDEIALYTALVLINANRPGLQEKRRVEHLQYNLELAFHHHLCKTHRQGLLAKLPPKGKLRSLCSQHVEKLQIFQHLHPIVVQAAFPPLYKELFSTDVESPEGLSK
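In this cell-based reporter format, copper sulfate (700 uM final) drives Gal4–ROR gamma fusion expression from a metallothionein promoter in Drosophila Schneider cells; compounds preincubated 1 hr, reporter read after 20 hr at ambient temperature.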
DT40 TDP1 no CPT – qHTS for Inhibitors of human tyrosyl-DNA phosphodiesterase 1 (TDP1): qHTS in cells in absence of CPT. Potency, µM (series often up to 46.2 µM), without a hit: top-dose activity change, negative = growth inhibition, most hits filed as inhibitors. AID 686978, 2013. actives 15% (n = 420,000). DT40 Tdp1-/- hTDP1 cells, no CPT, ATP luminescence, 48 h; also: potency is read from the fitted curve at half-maximal effect; nearly all actives have a fitted effect of over 55% in size
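Luminescent ATP content (CellTiter-Glo) served as the growth readout. Knockout chicken DT40 cells expressing human TDP1 were exposed to compounds without camptothecin for a minimum 48 hr at 37 °C.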
VP16 counter – counter-screen for ROR gamma inhibitors: Gal4-VP16 reporter | Drosophila S2 Gal4-VP16 UAS-luciferase, luminescence, 20 h | Potency, µM (series often up to 53.6 µM), without a hit: at the highest dose activity, negative = inhibition, most hits filed as inhibitors | actives 3.5% (n = 310,000) | AID 2546;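 also: Gal4-VP16 expression switched on by copper sulfate through the metallothionein promoter; potency is read from the fitted curve at half-maximal effect; nearly all actives have a fitted effect of over 50% in size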
IL-1B inflam inh – blocks inflammasome-driven IL-1 beta release | THP-1 LPS/ATP IL-1B secretion, AlphaLISA, 16 h; stronger effect = lower value | activity change, % at 57.5 µM | actives 4.7% (n = 360,000) | AID 743279; in the data active = activity change below about -50%; inconclusive = mostly about -30% to -49%
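THP-1 cells pretreated 1 hr with compounds (up to 57.5 uM final), then stimulated with LPS (250 ng/mL final) plus ATP (1.25 mM final); secreted IL-1B measured by AlphaLISA after 16 hr, decreased signal indicating inhibition.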
Starred values were filed as active, the others as inactive; u = inconclusive; x = no result shown. Rows were chosen to be rich in hits. Some 18% of all compounds tested hit in one or more screens of this group. Unless noted, calls follow the shape of the dose curve; as a rule, active = well fitted curve in the direction sought with a large enough effect; inconclusive = small, poorly fitted or top-dose-only effect, or another doubt; inactive = no such curve, though single readings can be large; an effect the other way counts as inactive or inconclusive. Unless noted, % is scaled to controls: 0 for no effect and ±100 for the full control effect.

SMILES | TDP1 cell CPT | LDHA block | RORgamma inh | DT40 TDP1 no CPT | VP16 counter | IL-1B inflam inh
C=CCN(Cc1ccc(C#N)cc1)S(=O)(=O)c1cccs1 | x | -1.2 | x | x | x | x
O=S(=O)(Cc1ccccc1F)CC1COc2ccccc2O1 (stereo not given) | x | -3.8 | x | x | x | x
Cc1nn(CC(=O)Nc2ccc3c(c2)nc(Cn2ccc4ccccc42)n3C)c(=O)c2ccccc12 | x | 1.2 | x | x | x | x
CC(=O)N1CCc2cc(NC(=O)C3(C)CCN3CCc3ccccc3)ccc21 (stereo not given) | 20.6µM* | 0.9 | x | 20.6µM* | x | -6.2
Cn1c2ccccc2c2cc(/C=N/NC(=O)c3ccccc3F)ccc21 | 23.1µM* | -1.9 | u | u | u | -2.4
COc1ccc(C(=O)N2N=C(c3cccc(OC)c3)CC2(O)C(F)(F)F)cc1 (stereo not given) | u | -1.4 | 11.2µM* | 23.1µM* | -67.9% | u
Cn1c(=O)c2cc(NC(=S)NCc3ccccc3F)ccc2n1Cc1ccccc1 | 16.4µM* | 0.4 | x | 14.6µM* | x | -14.4
CCOC(=O)COc1ccc2c(C)c(-c3ccc(OC)c(OC)c3)c(=O)oc2c1 | x | -0.7 | x | x | x | x
COc1ccc(-c2ccc(CCC(=O)O)n2CC(C)C)cc1 | u | -0.6 | 18.7% | 20.6µM* | -2.0% | 38.4
Cc1ccc(NC(=O)CSC2=NS(=O)(=O)c3ccccc3N2Cc2ccccc2)c(Cl)c1 | x | -3.8 | x | x | x | x
COC(=O)c1cc(NC(=O)c2cc(-c3ccc(C(F)(F)F)cc3)oc2C(F)(F)F)ccc1N1CCOCC1 | u | 1.8 | 11.4% | 20.6µM* | -5.1% | -0.2
Cc1nc(SC2CC(=O)N(c3ccccc3)C2=O)nc2c1CCCC2 (stereo not given) | u | -1.2 | -11.2% | -28.7% | 2.3% | 9.4
O=C(COc1ccccc1F)Nc1ccc2nc(SCC(=O)N3CCOCC3)sc2c1 | 18.4µM* | 1.7 | x | 11.6µM* | x | x
CC1Cc2ccccc2N1C(=O)C1CCCN(S(=O)(=O)c2cccc3nsnc23)C1 (stereo not given) | u | 1.5 | -20.3% | 14.6µM* | -21.2% | -12.9
CCCCCCC(C)n1[nH]c(=O)c2c(C)cc(=O)[nH]c21 (stereo not given) | u | 1.4 | 7.08µM* | u | 3.98µM* | u
COc1ccccc1N1CCN(C(=O)C2CCN(S(=O)(=O)c3ccc(Cl)cc3)CC2)CC1 | u | 1.6 | u | 20.6µM* | -8.6% | -18.4
CN(Cc1ccco1)c1ncnc2ccc(-c3ccoc3)cc12 | 18.4µM* | 2.5 | u | u | -19.5% | x
CC(C)c1ccc2c(c1)C1(NN=C(c3ccccc3)S1)C(=O)N2 (stereo not given) | 3.66µM* | 2.7 | 5.62µM* | 6.51µM* | 5.01µM* | -12.9
Cc1cc(C(=O)N/N=C/c2ccncc2)c2ccccc2n1 | -1.3% | 2.3 | -35.7% | -3.1% | -2.4% | 43.4
Cc1nn(CC(=O)Nc2ccccc2N2CCCCC2)c(=O)c2ccccc12 | x | -2.8 | x | x | x | x
COc1ccc(-c2cc(CNc3nc(NC(C)C)nc4cc(-c5ccccc5)sc34)on2)cc1 | 4.11µM* | -3.8 | x | 3.66µM* | x | -107.0*
S=c1nc2ccccc2c2nc(-c3ccccc3Cl)[nH]n12 | 3.26µM* | -13.2 | 0.355µM* | 3.66µM* | 1.58µM* | 36.5
O=C1CC(Sc2nnc(-c3ccccc3)o2)C(=O)N1c1ccccc1 (stereo not given) | 2.91µM* | -13.1 | 1.26µM* | 4.61µM* | 3.98µM* | -17.2
O=C(Cn1ncc2c([nH]c3ccccc32)c1=O)N1CCN(c2ccc(F)cc2)CC1 | -14.6% | -4.3 | -0.4% | 21.5% | 1.2% | -6.8
